# Measured values: PubChem BioAssay AID588511 (Johns Hopkins Ion Channel Center, 2011)
# In all, about 310,000 compounds went through this assay and about 3,600 (1.2%) were called active.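 The calls were made as follows: active = ratio plate-corrected score three or more library SD toward inhibition, starting fluorescence score within five deviations; inactive = the rest.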 This excerpt belongs to a sample that is enriched for actives.
# Target: Anoctamin-1 (Mus musculus) (UniProt Q8BHY3)
# Assay: TMEM16A chloride channel inhibitors, primary screen, cell-based, HTS (AID 588511);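 as to normalized B-score (activity score, 25-100; higher = stronger inhibition): score derived from kinetic fluorescence span divided by baseline fluorescence per well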
# Settings: HEK293 TMEM16A/YFP iodide influx fluorescence, ionomycin; at 10 µM
# Sequence of Anoctamin-1 (Mus musculus) (Q8BHY3 whole entry, looked up): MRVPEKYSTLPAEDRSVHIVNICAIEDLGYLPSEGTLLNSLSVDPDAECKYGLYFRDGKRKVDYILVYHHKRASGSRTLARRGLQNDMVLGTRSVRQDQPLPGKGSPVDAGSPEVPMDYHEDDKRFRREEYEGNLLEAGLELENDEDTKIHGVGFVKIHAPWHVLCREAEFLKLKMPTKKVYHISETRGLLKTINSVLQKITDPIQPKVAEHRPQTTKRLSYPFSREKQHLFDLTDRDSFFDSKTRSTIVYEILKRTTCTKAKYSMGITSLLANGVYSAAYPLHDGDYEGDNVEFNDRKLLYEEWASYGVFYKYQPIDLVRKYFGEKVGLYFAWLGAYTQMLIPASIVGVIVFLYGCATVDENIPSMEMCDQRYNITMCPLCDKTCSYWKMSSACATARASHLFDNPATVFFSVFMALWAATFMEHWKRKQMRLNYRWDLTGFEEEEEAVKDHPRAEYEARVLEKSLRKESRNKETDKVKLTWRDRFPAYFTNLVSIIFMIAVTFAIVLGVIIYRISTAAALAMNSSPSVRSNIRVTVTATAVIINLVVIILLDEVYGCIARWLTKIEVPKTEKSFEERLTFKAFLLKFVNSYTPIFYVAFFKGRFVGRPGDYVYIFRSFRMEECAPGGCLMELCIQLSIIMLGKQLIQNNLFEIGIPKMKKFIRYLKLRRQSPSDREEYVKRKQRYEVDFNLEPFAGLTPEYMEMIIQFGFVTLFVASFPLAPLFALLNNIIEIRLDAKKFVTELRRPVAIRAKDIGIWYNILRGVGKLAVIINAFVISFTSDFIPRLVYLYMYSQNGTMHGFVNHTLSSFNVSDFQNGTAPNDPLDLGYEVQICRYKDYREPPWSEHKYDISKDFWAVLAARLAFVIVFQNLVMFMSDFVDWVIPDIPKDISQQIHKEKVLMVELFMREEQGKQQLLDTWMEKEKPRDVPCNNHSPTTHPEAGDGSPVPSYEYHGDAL
row,Structure (SMILES),"normalized B-score (activity score, 25-100; higher = stronger inhibition)"
1,CCCCn1c(=O)c(C(=O)Nc2ccccc2Cl)c(O)c2ccccc21,inactive
2,O=c1[nH]c(=O)n(-c2ccccc2)c(O)c1C=NC12CN3CN(CN(C3)C1)C2,inactive
3,CCOc1cccc(=NC2CCCCC2)c2c(C)[nH]c(C)c12,25 (active)
4,COc1ccc(-c2nn(CCC#N)cc2C(=O)Nc2ccc(C(C)=O)cc2)cc1,inactive
5,COc1ccccc1NC(=O)N1C[C@@H]2C[C@@H](C1)c1cccc(=O)n1C2,inactive
6,CN(C)S(=O)(=O)c1cc(C(=O)N2CCC(C(=O)O)(c3ccccc3)CC2)ccc1Cl,inactive
7,CC1(C)C(c2ccccc2)=NC(c2cccnc2)=[N+]1[O-],inactive
8,CCCCCn1c(=O)c(C(=O)NCc2ccccc2)c(O)c2ccccc21,inactive
9,c1ccc(CCNC2CCCCCC2)cc1,inactive
10,COc1ccc(-n2c(-c3ccccc3)nc3ccccc3c2=O)cc1,inactive
11,Cc1ccc(P(=S)(c2ccc(C)o2)N2CCOCC2)o1,inactive
12,CCN(CC)P(=O)(Oc1cccc(C)c1)N(CC)CC,inactive
13,O=C(Cn1c(=O)n(CC2CS2)c2ccccc21)N1CCCCC1 (stereo not given),inactive
14,Nc1ccc(C(=O)N/N=C2/CN3CCC2CC3)cc1,inactive
15,CCCCCn1c(=O)c(C(=O)NCc2ccccn2)c(O)c2ccccc21,25 (active)
16,O=[N+]([O-])c1ccc(C2C3C(c4ccccc4)=NC4(CCCCC4)N32)cc1 (stereo not given),inactive
17,CCN(CC)C(=O)c1ccc(NC(=O)c2cc(-n3cnnc3)ccc2Cl)cc1,100 (active)
18,CCN(CC)C(=O)c1ccc(NC(=O)c2sccc2-c2ccccc2)cc1,inactive
19,CCCCCCCCCCCCn1ccc(=N)cc1,25 (active)
20,CCOC(=O)C1CN(C)CCC1=O (stereo not given),inactive
